# Screening data: PubChem, National Center for Advancing Translational Sciences (NCATS)
# In the library only some 3.8% were active in any assay of this set; here they are far more common.
# PLK1 PBD inh – qHTS for Inhibitors of PLK1-PDB (polo-like kinase 1 - polo-box domain): Primary Screen; Plk1 PBD binding of FITC phosphopeptide, fluorescence polarization; Potency, µM, for inactives: max response, negative = inhibition, most hits filed as inhibitors; Serine/threonine-protein kinase PLK1 (Homo sapiens), P53350; AID 720504, 2013; 360,000 compounds, 2.8% hits; further: potency means the concentration at half of the fitted maximal effect; series mostly up to about 57 µM; on the % scale 0 is the no-effect control and ±100 the full control effect; nearly all actives have a fitted effect of over 65% in size
# Target sequence (P53350 whole entry, looked up, the tested form may be a part): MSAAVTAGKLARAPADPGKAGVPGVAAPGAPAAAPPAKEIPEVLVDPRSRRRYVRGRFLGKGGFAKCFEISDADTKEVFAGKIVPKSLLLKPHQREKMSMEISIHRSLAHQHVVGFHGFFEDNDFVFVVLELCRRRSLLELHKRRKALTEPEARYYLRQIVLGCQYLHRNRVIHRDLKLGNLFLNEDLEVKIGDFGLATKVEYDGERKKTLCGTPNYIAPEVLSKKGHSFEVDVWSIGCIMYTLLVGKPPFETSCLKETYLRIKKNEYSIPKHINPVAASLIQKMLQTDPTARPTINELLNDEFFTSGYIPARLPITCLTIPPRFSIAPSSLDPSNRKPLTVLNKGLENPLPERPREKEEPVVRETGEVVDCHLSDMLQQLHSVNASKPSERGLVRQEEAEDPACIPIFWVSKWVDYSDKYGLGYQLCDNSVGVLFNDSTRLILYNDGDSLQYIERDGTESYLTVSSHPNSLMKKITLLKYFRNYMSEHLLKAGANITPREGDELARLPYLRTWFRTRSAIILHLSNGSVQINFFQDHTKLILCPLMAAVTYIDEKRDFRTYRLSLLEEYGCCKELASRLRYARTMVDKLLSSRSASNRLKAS
# KCNH2 3.1 inh – qHTS for Inhibitors of KCHN2 3.1: Mutant qHTS; Potassium voltage-gated channel subfamily H member 2, brain isoform KCNH2 3.1 (human); U2OS KCNH2 3.1, thallium flux FluxOr; hits give low values; activity change, % (tested at about 1.8 µM); 340,000 compounds, 0.95% hits;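 active means maximum activity change below -70%; inconclusive means maximum activity change from -70% to -50%; inactive means maximum activity change above -50%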;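 further: thallium influx rate constant from kinetic fluorescence after stimulation buffer; on the % scale 0 is the no-effect control and ±100 the full control effect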
#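 We transduce U2OS cells with the mutant 3.1 virus, culture them overnight, load FluxOr with Red40 quencher for 45 min, then add stimulation buffer and read kinetically for 2 min to derive a normalized rate constant.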
# MBNL1-CUG inh – qHTS Assay for Inhibitors of MBNL1-poly(CUG) RNA binding; Muscleblind-like protein 1 (Homo sapiens), Q9NR56; TR-FRET MBNL1-His/biotin-(CUG)12 binding, 665/545 ratio; Potency, µM (highest dose often 57.5 µM), for the others: at the highest dose activity change, negative = inhibition, actives largely listed as inhibitors; 280,000 compounds, 0.036% hits; AID 2675, 2010; active means well fitted inhibition curve with a large enough effect in the signal ratio, with a control signal flat, not every such curve was filed as active; inconclusive means small, poorly fitted or top-dose-only effect, or effect the other way, or a change in a side signal; inactive means no such curve, though single readings can be large or run the other way; the % refers to the signal ratio; further: potency means the concentration at half of the fitted maximal effect; on the % scale 0 is the no-effect control and ±100 the full control effect
#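 TR-FRET between His-tagged MBNL1 and biotin-(CUG)12 RNA, detected with Tb anti-His antibody (0.055 ng/ul) and streptavidin-XL665 (5 nM), 60 min at room temperature. Compounds titrated 92 nM to 58 uM; 665/545 nm ratio normalized to buffer and complex controls.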
# VDR inh – Inhibitors of the vitamin D receptor (VDR): qHTS | Vitamin D3 receptor (Homo sapiens), P11473 | VDR-SRC2-3 peptide fluorescence polarization, 2 h | Potency, µM, without a hit: max response, negative = inhibition, most hits filed as inhibitors | 400,000 compounds, 0.93% hits | AID 504847, 2011; further: potency means the concentration at half of the fitted maximal effect; on the % scale 0 is the no-effect control and ±100 the full control effect
#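 Reagent solutions, kept cold and dark, are dispensed first; compounds are then pinned in at 23 nl, plates briefly spun, and incubated 2 h at ambient temperature. Inhibition of VDR–SRC2-3 peptide binding is read by fluorescence polarization.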
# KCNH2 WT inh – qHTS for Inhibitors of KCHN2 3.1: Wildtype qHTS; Voltage-gated inwardly rectifying potassium channel KCNH2 (Homo sapiens), Q12809; U2OS, BacMam KCNH2, thallium flux FluxOr; hits give low values; activity change, % at 1.84 µM; 340,000 compounds, 0.37% hits; AID 720551, 2013;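 active means maximum activity change below -70%; inconclusive means maximum activity change between -70% and -50%; inactive means maximum activity change above -50%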; further: on the % scale 0 is the no-effect control and ±100 the full control effect
#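 U2OS cells were transduced with wild-type KCNH2 virus (2.03 x 10^8 / mL) for 4 h at room temperature, then cultured overnight at 37 C. Thallium flux was read with FluxOr dye. Rate constants were normalized to DMSO controls.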
# CBFb-RUNX1 inh – qHTS Assay for Compounds Blocking the Interaction Between CBF-beta and RUNX1 for the Treatment of Acute Myeloid Leukemia | Runt-related transcription factor 1 (Homo sapiens) + Core-binding factor subunit beta … | AlphaScreen CBFb-His/RUNX1-biotin binding, biochemical | Potency, µM (series often up to 59.8 µM), inactives show at the highest dose activity, negative = inhibition, hits mostly inhibitors | 230,000 tested, under 10 active | AID 1477, 2009; further: % of control where 0% means no effect
#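 Proteins preincubated together for 20 min at RT before compound addition; 15 min later, nickel and streptavidin beads were added and left 90 min prior to AlphaScreen measurement.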
# Active calls of the source: *; u = inconclusive; x = not tested or not shown. Unless noted, the call rests on the fitted dose curve; in most records, active means well fitted curve in the direction sought with a large enough effect; inconclusive means small, poorly fitted or top-dose-only effect, or another doubt; inactive means no such curve, though single readings can be large; an effect the other way counts as inactive or inconclusive.
SMILES,PLK1 PBD inh,KCNH2 3.1 inh,MBNL1-CUG inh,VDR inh,KCNH2 WT inh,CBFb-RUNX1 inh
FC(F)Oc1ccc(NC(=S)NCc2nc3ccccc3[nH]2)cc1,-14%,-85*,-1%,-4%,26,2%
Cc1ccc(NC2CCCN(C(=O)CSc3ccccn3)C2)cc1C (centres undefined),24µM*,1,3%,u,-7,x
COc1cc(C/C=C/c2ccccc2)c(OC)cc1O,x,x,x,50µM*,x,1%
Cc1ccc(-c2ccc(/C=N/NC(N)=S)o2)cc1,6µM*,-4,u,89µM*,-3,-7%
COc1ccc(-n2sc3ccccc3c2=O)cc1,2.7µM*,20,x,x,-4,x
CC(=O)N1CC=C2C(C#N)=C(N)C(C#N)(C#N)[C@H](c3ccoc3)[C@H]2C1,-12%,-7,11%,-24%,6,7%
O=C(NCCc1ccccc1)C1CCCN(S(=O)(=O)c2cccnc2)C1 (centres undefined),2%,12,1%,2%,-254*,1%
CCN(C(=O)Cn1c(=O)oc2ccccc21)c1cccc(C)c1,27µM*,-8,-20%,-27%,-6,x
Cn1c(Cn2nnc3ccccc32)nnc1SCC(=O)Nc1ccc2c(c1)OCO2,-1%,-1,2%,6%,-9,2%
CC(=O)Nc1ccc2c(c1)C(=O)c1ccccc1C2=O,-7%,11,u,-8%,-3,-2%
CCCCCn1c(NC(=O)c2ccco2)c(S(=O)(=O)c2ccc(C)cc2)c2nc3ccccc3nc21,21µM*,-11,23%,u,-5,18%
Cc1ccccc1-c1n[nH]c(=S)n1/N=C/C=C/c1ccco1,u,-9,6%,71µM*,-3,u
COc1cc(OC)c(C2CC(=O)N3CN(c4ccccc4)CSC3=C2C#N)cc1OC (centres undefined),27µM*,8,11%,10µM*,4,-9%
COc1cccc(CNC(=O)Cn2cc3c(n2)-c2c(oc(C(=O)N4CCCC4)c2C)CC3)c1OC,x,x,x,9%,x,x
O=C(Cn1cc(S(=O)(=O)Cc2ccccc2Cl)c2ccccc21)Nc1ccc(F)cc1F,x,x,x,8%,x,x
Cc1ccc(NC(=O)N2CCC(CN3CCCCCC3)CC2)c(Cl)c1,x,x,x,9%,x,x
Cc1ccc(C(=O)N(Cc2ccc(N(C)C)cc2)CC2CCCO2)cc1 (centres undefined),x,x,x,6%,x,x
O=C(NCCNC(=O)c1ccccc1[N+](=O)[O-])c1ccccc1[N+](=O)[O-],-1%,7,x,0%,3,x
Cc1cc(C)nc(NC(=O)c2ccc(Br)s2)n1,6%,6,3%,3%,3,x
CCOC(=O)c1sc2ncn(CC(=O)Nc3ccc(C)cc3C)c(=O)c2c1C,x,x,x,-6%,x,x
O=C(NNS(=O)(=O)c1ccc([N+](=O)[O-])cc1)c1ccccc1,-1%,11,x,-5%,5,x
COC(=O)c1nnn(CC(=O)Nc2c(C)cccc2C)c1N,x,x,x,7%,x,x
COc1ccc(N=Cc2c(O)[nH]c3ccccc23)cc1,0%,3,u,-1%,-21,-12%
COc1ccccc1NC(=O)CSc1nc2ncccc2[nH]1,-6%,-1,-1%,6%,2,6%
CC(=O)c1cccc(S(=O)(=O)N2CCN(c3nc4cc(C)cc(C)c4cc3C#N)CC2)c1,4%,10,21%,-3%,-3,9%
SMILES,PLK1 PBD inh,KCNH2 3.1 inh,MBNL1-CUG inh,VDR inh,KCNH2 WT inh,CBFb-RUNX1 inh
Cc1ccc(N2C(=O)C3C4C=CC(CNC(=S)N5CCN(c6ccccn6)CC5)(O4)C3C2=O)cc1 (centres undefined),-16%,-5,-6%,79µM*,24,-5%
COc1ccc(CCNC(=O)c2ccc(Cn3c(=O)c4ccccc4n(Cc4ccc(C)cc4)c3=O)cc2)cc1OC,x,x,x,-23%,x,x
CCN(CC)CC(=O)Nc1ccc(C)cc1C(=O)c1ccccc1,-1%,0,-7%,-24%,0,2%
COc1ccc(CC(=O)NCC2CCCN(Cc3ccc(F)c(OC)c3)C2)cc1 (centres undefined),-15%,7,4%,-10%,11,x
O=C(Cn1[nH]c(=O)c2ccccc2c1=O)NNC(=O)c1ccccc1,-1%,18,0%,8%,-270*,2%
CCCNC(=O)OCc1cccnc1Sc1ccc(C)cc1,27µM*,-2,-5%,-5%,3,-1%
COc1ccc(-c2nc3ccc(C4=C(C)CC(=O)NN4)cc3[nH]2)cc1,x,x,x,-8%,x,x
S=C(Nc1cccnc1)Nc1cccc2cnccc12,u,8,10%,u,-5,-1%
CCC(C)NCc1ccc(C(=O)OC)o1 (centres undefined),24µM*,-5,0%,u,9,2%
COCCOC(=O)/C(=C/c1ccc(OC(=O)c2ccccc2)cc1)C(C)=O,21µM*,2,-6%,22µM*,0,9%
Cc1ccc(NC(=O)C(=O)NCC(c2ccc3c(c2)OCO3)N2CCN(C)CC2)c(C)c1 (centres undefined),x,x,x,-4%,x,x
CCOC(=O)c1ccc(CN(Cc2ccc(C)cc2)S(=O)(=O)c2ccc(F)c(C(=O)Nc3ccc(C)c(F)c3)c2)cc1,x,x,x,1%,x,x
O=C(CCN1CCCCC1)c1ccc2c(c1)OCO2,u,4,-4%,45µM*,1,3%
O=S(=O)(c1cccs1)N1CCN(c2nc(-c3cccs3)nc3ccccc23)CC1,x,x,x,-2%,x,x
Nc1cccc(-c2nnc3n2CCCCC3)c1,17µM*,2,-7%,-17%,-4,-8%
NC(=S)NN=Cc1ccc(-c2ccc(S(=O)(=O)Nc3ncccn3)cc2)o1,30µM*,-11,x,-16%,0,x
CCOCC(=O)Nc1cc(S(=O)(=O)N2CCOCC2)ccc1N1CCCCC1,4.7µM*,0,12%,u,-3,-3%
Cc1ccc(NC(=O)CCC(C(=O)O)N2C(=O)c3ccccc3C2=O)cc1 (centres undefined),-8%,-141*,1%,-19%,-187*,5%
Cc1ccc(C(=O)N2CCN(c3ccccc3F)CC2)cc1NC(=O)c1nsc2ccccc12,x,x,x,-3%,x,x
CCOc1ccccc1N(C)C(=O)CCS(=O)(=O)c1ccc2c(c1)NC(=O)C(C)S2 (centres undefined),27µM*,0,2%,u,5,x
COC(=O)c1ccccc1N(Cc1ccccc1)S(C)(=O)=O,3%,-5,-11%,6%,-10,1%
CN(Cc1ccco1)c1ncncc1-c1ccccc1Cl,x,x,x,28µM*,x,x
